# Reference: PubChem BioAssay (NCATS)
# A number with no mark means an inactive call. For part of these data: Entries with a potency or affinity are not part of this list. Calls of active or inactive are those of the source. No rule for the calls is given here. Peptide text beside a SMILES is read from it.
# Conditions: Ebola virus entry assay, green fluorescence channel
# For efficacy in this document: 0% is about no effect.
row,SMILES,efficacy
1,Cc1cc2c(cc1CC(=O)c1sccc1S(=O)(=O)Nc1onc(C)c1Cl)OCO2,-22.3%
2,Nc1c[n+](N2CCOCC2)no1,-8.8%
3,CCc1cccc(CC)c1NC(=O)CN(CC(=O)O)CC(=O)O,15.2%
4,CCOC(=O)c1ccc(O)cc1,-24.8%
5,CCN1CCC[C@H]1CNC(=O)c1c(O)c(Cl)cc(Cl)c1OC,-17.7%
6,Cc1nc2c([nH]1)c(=O)n(C)c(=O)n2Cc1ccco1,40.2%
7,CN1C[C@@H]2C[C@H]1CN2c1cc2c(cc1F)c(=O)c(C(=O)O)cn2C1CC1,18.4%
8,CC1(C)S[C@@H]2[C@H](NC(=O)C(c3ccccc3)S(=O)(=O)O)C(=O)N2[C@H]1C(=O)O (stereo partly drawn),24.6%
9,CNC[C@H](O)[C@@H](O)[C@H](O)[C@H](O)CO,-10.6%
10,CCOC(=O)/C=C(C)/C=C/C=C(C)/C=C/c1c(C)cc(OC)c(C)c1C,27.5%
11,NC(=S)N/N=C/c1cccnc1,12.5%
12,O=C(O)Cn1c(=O)n(Cc2ccc(Br)cc2F)c(=O)c2ccc(Cl)cc21,-18.1%
13,Cn1c(=O)c2c(ncn2CCO)n(C)c1=O,-37.9%
14,CC(C)=CCC/C(C)=C/CC/C(C)=C/CCC(=O)OC/C=C(\C)CCC=C(C)C,10.8%
15,CCN[C@H]1CN(CCCOC)S(=O)(=O)c2sc(S(N)(=O)=O)cc21,16.3%
16,CC(=O)Oc1ccc(C)cc1,12.2%
17,NS(=O)(=O)c1cc(-c2nn[nH]n2)c(NCc2cccs2)cc1Cl,-20.9%
18,COC(=O)C1=C(C)NC(C)=C(C(=O)OCC(C)=O)C1c1ccccc1[N+](=O)[O-] (stereo not drawn),-11.1%
19,O=C(CCBr)N1CCN(C(=O)CCBr)CC1,10.2%
20,C[C@]12CC[C@H]3[C@@H](CCC4=CC(=O)CC[C@@H]43)[C@@H]1CC[C@@H]2OC(=O)CCc1ccco1,-14.7%

row,SMILES,efficacy
1,Cc1ccc(O)c2ncccc12,17.9%
2,O=C1c2ccccc2CCc2ccccc21,12.1%
3,CCC(=O)c1c(O)cc(O)cc1O,21.1%
4,CC(=O)NO,-14.2%
5,C[N+](C)(C)CCOC(N)=O,12.2%
6,Nc1ncnc2c1ncn2[C@@H]1O[C@H](COP(=O)(O)O)[C@@H](O)[C@H]1O,14.6%
7,N[C@@H](COP(=O)(O)O)C(=O)O,-11.1%
8,CCOC(N)=O,-34.6%
9,CC(C)(Oc1ccc(C2CC2(Cl)Cl)cc1)C(=O)O (stereo not drawn),16.1%
10,CCCC(=O)OCOC(=O)C1=C(C)NC(C)=C(C(=O)OC)C1c1cccc(Cl)c1Cl (stereo not drawn),17.3%
11,C[C@]12C=CC(=O)C=C1CC[C@@H]1[C@@H]2C(=O)C[C@@]2(C)[C@H]1CC[C@]2(O)C(=O)CO,-19.9%
12,CC(=O)O[C@@H]1CC2C3CCc4cc(OC(=O)c5ccccc5)ccc4C3CCC2(C)[C@H]1OC(C)=O (stereo partly drawn),11.6%
13,CCN1CCC[C@H]1CNC(=O)c1cc(S(N)(=O)=O)ccc1OC,-21.3%
14,CCNC(=O)[C@@H]1CCCN1C(=O)[C@H](CCCN=C(N)N)NC(=O)[C@H](CC(C)C)NC(=O)CNC(=O)[C@H](Cc1ccc(O)cc1)NC(=O)[C@H](CO)NC(=O)[C@H](Cc1c[nH]c2ccccc12)NC(=O)[C@H](Cc1cnc[nH]1)NC(=O)[C@@H]1CCC(=O)N1 (HELM PEPTIDE1{[Glp].H.W.S.Y.G.L.R.P.[CCN[*:1]]}$$$$V2.0),17.9%
15,NS(=O)(=O)c1ccc(NC(=O)CCC(=O)O)cc1,9.25%
16,Cc1cccc(C(=O)O)c1O,15.1%
17,CC(=O)OCC1=C(C(=O)O)N2C(=O)[C@@H](NC(=O)Cc3cccs3)[C@H]2SC1,-9.53%
18,Cc1onc(-c2ccccc2)c1C(=O)Cl,6.34%
19,CC(=O)OCC(=O)[C@@]1(O)[C@H](C)C[C@H]2[C@@H]3CCC4=CC(=O)C=C[C@]4(C)[C@@]3(F)[C@@H](O)C[C@@]21C,26.4%

# Conditions: Ebola virus entry assay, blue channel fluorescence
row,SMILES,outcome
1,Cc1cc2c(cc1CC(=O)c1sccc1S(=O)(=O)Nc1onc(C)c1Cl)OCO2,inactive
2,Nc1c[n+](N2CCOCC2)no1,inactive
3,CCc1cccc(CC)c1NC(=O)CN(CC(=O)O)CC(=O)O,inactive
4,CCOC(=O)c1ccc(O)cc1,inactive
5,CCN1CCC[C@H]1CNC(=O)c1c(O)c(Cl)cc(Cl)c1OC,inactive
6,Cc1nc2c([nH]1)c(=O)n(C)c(=O)n2Cc1ccco1,inactive
7,CN1C[C@@H]2C[C@H]1CN2c1cc2c(cc1F)c(=O)c(C(=O)O)cn2C1CC1,inactive
8,CC1(C)S[C@@H]2[C@H](NC(=O)C(c3ccccc3)S(=O)(=O)O)C(=O)N2[C@H]1C(=O)O (stereo partly drawn),inactive
9,CNC[C@H](O)[C@@H](O)[C@H](O)[C@H](O)CO,inactive
10,CCOC(=O)/C=C(C)/C=C/C=C(C)/C=C/c1c(C)cc(OC)c(C)c1C,inactive
11,NC(=S)N/N=C/c1cccnc1,inactive
12,O=C(O)Cn1c(=O)n(Cc2ccc(Br)cc2F)c(=O)c2ccc(Cl)cc21,inactive
13,Cn1c(=O)c2c(ncn2CCO)n(C)c1=O,inactive
14,CC(C)=CCC/C(C)=C/CC/C(C)=C/CCC(=O)OC/C=C(\C)CCC=C(C)C,inactive
15,CCN[C@H]1CN(CCCOC)S(=O)(=O)c2sc(S(N)(=O)=O)cc21,inactive
16,CC(=O)Oc1ccc(C)cc1,inactive
17,NS(=O)(=O)c1cc(-c2nn[nH]n2)c(NCc2cccs2)cc1Cl,inactive
18,COC(=O)C1=C(C)NC(C)=C(C(=O)OCC(C)=O)C1c1ccccc1[N+](=O)[O-] (stereo not drawn),inactive
19,O=C(CCBr)N1CCN(C(=O)CCBr)CC1,inactive
20,C[C@]12CC[C@H]3[C@@H](CCC4=CC(=O)CC[C@@H]43)[C@@H]1CC[C@@H]2OC(=O)CCc1ccco1,inactive

row,SMILES,outcome
1,Cc1ccc(O)c2ncccc12,inactive
2,O=C1c2ccccc2CCc2ccccc21,inactive
3,CCC(=O)c1c(O)cc(O)cc1O,inactive
4,CC(=O)NO,inactive
5,C[N+](C)(C)CCOC(N)=O,inactive
6,Nc1ncnc2c1ncn2[C@@H]1O[C@H](COP(=O)(O)O)[C@@H](O)[C@H]1O,inactive
7,N[C@@H](COP(=O)(O)O)C(=O)O,inactive
8,CCOC(N)=O,inactive
9,CC(C)(Oc1ccc(C2CC2(Cl)Cl)cc1)C(=O)O (stereo not drawn),inactive
10,CCCC(=O)OCOC(=O)C1=C(C)NC(C)=C(C(=O)OC)C1c1cccc(Cl)c1Cl (stereo not drawn),inactive
11,C[C@]12C=CC(=O)C=C1CC[C@@H]1[C@@H]2C(=O)C[C@@]2(C)[C@H]1CC[C@]2(O)C(=O)CO,inactive
12,CC(=O)O[C@@H]1CC2C3CCc4cc(OC(=O)c5ccccc5)ccc4C3CCC2(C)[C@H]1OC(C)=O (stereo partly drawn),inactive
13,CCN1CCC[C@H]1CNC(=O)c1cc(S(N)(=O)=O)ccc1OC,inactive
14,CCNC(=O)[C@@H]1CCCN1C(=O)[C@H](CCCN=C(N)N)NC(=O)[C@H](CC(C)C)NC(=O)CNC(=O)[C@H](Cc1ccc(O)cc1)NC(=O)[C@H](CO)NC(=O)[C@H](Cc1c[nH]c2ccccc12)NC(=O)[C@H](Cc1cnc[nH]1)NC(=O)[C@@H]1CCC(=O)N1 (HELM PEPTIDE1{[Glp].H.W.S.Y.G.L.R.P.[CCN[*:1]]}$$$$V2.0),inactive
15,NS(=O)(=O)c1ccc(NC(=O)CCC(=O)O)cc1,inactive
16,Cc1cccc(C(=O)O)c1O,inactive
17,CC(=O)OCC1=C(C(=O)O)N2C(=O)[C@@H](NC(=O)Cc3cccs3)[C@H]2SC1,inactive
18,Cc1onc(-c2ccccc2)c1C(=O)Cl,inactive
19,CC(=O)OCC(=O)[C@@]1(O)[C@H](C)C[C@H]2[C@@H]3CCC4=CC(=O)C=C[C@]4(C)[C@@]3(F)[C@@H](O)C[C@@]21C,inactive
